# Laboratory results from PubChem BioAssay (EPA / NIEHS).
# Several values for one entry are separate records, joined by “and”; a condition that tells them apart may be missing. Identical values can stand only once. Inconclusive results are not listed. Activity calls are given as the source filed them. Rule for the calls, unless noted: active = hit-call score of the fitted dose curve at least 0.9, where 1 is the maximum; inconclusive = response in the unintended direction; inactive = score below 0.9.
# How the values were obtained:
# [1] = read-out: Intercellular Adhesion Molecule 1 (ICAM1), ICAM1 (gene 3383); assay: BSK_3C_ICAM1: BioMAP Diversity Plus: 3C Assay for Intercellular Adhesion Molecule 1 (ICAM1) Biomarker Activity (AID 2283003; active = hit-call score of the fitted dose curve at least 0.9, where 1 is the maximum; inactive = score below 0.9); details: primary human endothelial cells (HUVEC); actives raise or lower the signal
# How it was run: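 Primary human umbilical vein endothelial cells in the BioMAP 3C system were exposed to chemicals for 24 h, then ICAM-1 was quantified by ELISA. Activity was fitted bidirectionally against the DMSO negative control baseline.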
# [2] = target: Retinoic acid receptor alpha (Homo sapiens) (UniProt P10276); assay: ATG_RARa_TRANS: Attagene TRANS-FACTORIAL HepG2 Assay for human Retinoic Acid Receptor alpha (RARa) (AID 2283005)
# How it was run: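 HepG2 cells transiently transfected with multiple reporter units expressing chimeric RARα-GAL4 fusion, with GAL4-UAS-driven reporters. After 24 h compound exposure, reporter mRNA induction quantified by RT-PCR and capillary electrophoresis with fluorescent labeling; gain-of-signal fitted relative to DMSO control.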
# [3] = BSK_3C_Proliferation: Cell Proliferation Assessment in the BioMAP Diversity Plus: 3C Assay (AID 2283006; active = hit-call score of the fitted dose curve at least 0.9, where 1 is the maximum; inactive = score below 0.9;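 for AC50: potency may reflect either rise or fall in cell number versus DMSO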); details: primary human endothelial cells (HUVEC)
# How it was run: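 Human umbilical vein endothelial cells were grown sub-confluent and exposed to chemical for 48 h, then fixed with 10% TCA and stained with 0.1% sulforhodamine B; absorbance at 560 nm gave relative cell number, fitted bidirectionally against DMSO baseline.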
# [4] = target: human RAR-related Orphan Receptor gamma (RORg), RORC (gene 6097) (UniProt P51449); assay: ATG_RORg_TRANS: Attagene TRANS-FACTORIAL HepG2 Assay for human RAR-related Orphan Receptor gamma (RORg) (AID 2283011)
# How it was run: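 Readout: reporter transcript induction (RT-PCR, fluorescent primer extension, capillary electrophoresis) after 24 h compound exposure of transiently transfected HepG2 cells carrying a RORg-Gal4 chimera and GAL4-UAS reporters; DMSO served as baseline, with increasing signal fitted.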
# [5] = target: Retinoic acid receptor RXR-alpha (Homo sapiens) (UniProt P19793); assay: ATG_RXRa_TRANS: Attagene TRANS-FACTORIAL HepG2 Assay for human Retinoid X Receptor alpha (RXRa) (AID 2283012)
# How it was run: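 HepG2 cells transiently transfected with multiplexed GAL4-UAS reporter units and chimeric NR-GAL4 fusions, dosed 24 h. Reporter mRNA measured by RT-PCR, FAM labelling, HpaI digestion and capillary electrophoresis; gain-of-signal fitted relative to DMSO baseline.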
# [6] = target: human Thyroid Receptor alpha (THRa1), THRA (gene 7067) (UniProt P10827); assay: ATG_THRa1_TRANS: Attagene TRANS-FACTORIAL HepG2 Assay for human Thyroid Receptor alpha (THRa1) (AID 2283014)
# How it was run: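 HepG2 cells transiently transfected with multiplexed GAL4-UAS reporter units for exogenous chimeric THRa1-Gal4; reporter mRNA measured 24 h after dosing by RT-PCR, 6-FAM labelling, HpaI digestion and capillary electrophoresis. Gain-of-signal fitted versus DMSO baseline.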
# [7] = read-out: E-selectin (Homo sapiens) (UniProt P16581); assay: BSK_3C_Eselectin: BioMAP Diversity Plus: 3C Assay for Eselectin Biomarker Activity (AID 2283015; active = hit-call score of the fitted dose curve at least 0.9, where 1 is the maximum; inactive = score below 0.9;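 for outcome: cell surface E-selectin protein quantified by ELISA 24 h after dosing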); details: primary human endothelial cells (HUVEC); actives raise or lower the signal
# How it was run: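 Primary human umbilical vein endothelial cells (3C system) were dosed with chemical and cell-surface E-selectin measured by ELISA 24 h later. Bidirectional curve fitting used DMSO as negative control and baseline.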
# [8] = read-out: Interleukin-1 alpha (IL1a), IL1A (gene 3552); assay: BSK_BE3C_IL1a: BioMAP Diversity Plus: BE3C Assay for Interleukin-1 alpha (IL1a) Biomarker Activity (AID 2283016; active = hit-call score of the fitted dose curve at least 0.9, where 1 is the maximum; inactive = score below 0.9); details: primary human bronchial epithelial cells; actives raise or lower the signal
# How it was run: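 Human primary bronchial epithelial cells (BE3C system) were dosed with compound and IL-1a measured by ELISA 24 h later. Activity was fitted bidirectionally against DMSO baseline; cytotoxicity was tracked in parallel cultures by SRB total-protein staining.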
# [9] = read-out: Monocyte Chemoattractant Protein-1 (MCP1), CCL2 (gene 6347); assay: BSK_3C_MCP1: BioMAP Diversity Plus: 3C Assay for Monocyte Chemoattractant Protein-1 (MCP1) Biomarker Activity (AID 2283017; active = hit-call score of the fitted dose curve at least 0.9, where 1 is the maximum; inactive = score below 0.9); details: primary human endothelial cells (HUVEC); actives raise or lower the signal
# How it was run: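 Primary human umbilical vein endothelial cells (3C system) were exposed to test chemical for 24 h, after which MCP-1 was quantified by ELISA. Activity was fitted bidirectionally against DMSO as negative control and baseline.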
# [10] = read-out: Monocyte Chemoattractant Protein-1 (MCP1), CCL2 (gene 6347); assay: BSK_4H_MCP1: BioMAP Diversity Plus: 4H Assay for Monocyte Chemoattractant Protein-1 (MCP1) Biomarker Activity (AID 2283018; active = hit-call score of the fitted dose curve at least 0.9, where 1 is the maximum; inactive = score below 0.9); details: primary human endothelial cells (HUVEC); actives raise or lower the signal
# How it was run: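 Human umbilical vein endothelial cells (4H system) dosed with chemical; MCP-1 measured by ELISA 24 h after dosing. Bidirectional curve fitting against DMSO negative control as baseline; parallel SRB total-protein staining tracks overt cytotoxicity.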
# [11] = read-out: Human Leukocyte Antigen - DR isotype (HLADR), HLA-DRA (gene 3122); assay: BSK_3C_HLADR: BioMAP Diversity Plus: 3C Assay for Human Leukocyte Antigen - DR isotype (HLADR) Biomarker Activity (AID 2283019; active = hit-call score of the fitted dose curve at least 0.9, where 1 is the maximum; inactive = score below 0.9;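 for outcome: ELISA of cell-surface HLA-DR on HUVEC 24 h after dosing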); details: primary human endothelial cells (HUVEC); actives raise or lower the signal
# How it was run: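 Primary human umbilical vein endothelial cells (3C system) were dosed with compound and cell-surface HLA-DR was quantified by ELISA at 24 h. Activity was fitted bidirectionally against DMSO as negative control and baseline.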
# [12] = read-out: Interleukin-8 (IL8), CXCL8 (gene 3576); assay: BSK_3C_IL8: BioMAP Diversity Plus: 3C Assay for Interleukin-8 (IL8) Biomarker Activity (AID 2283020; active = hit-call score of the fitted dose curve at least 0.9, where 1 is the maximum; inactive = score below 0.9); details: primary human endothelial cells (HUVEC); actives raise or lower the signal
# How it was run: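 Primary human umbilical vein endothelial cells (3C system) were exposed to test chemical for 24 h, then IL-8 was quantified by ELISA. Responses were fitted bidirectionally against DMSO vehicle as baseline.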
# [13] = read-out: Monokine induced gamma interferon (MIG), CXCL9 (gene 4283); assay: BSK_3C_MIG: BioMAP Diversity Plus: 3C Assay for Monokine induced gamma interferon (MIG) Biomarker Activity (AID 2283021; active = hit-call score of the fitted dose curve at least 0.9, where 1 is the maximum; inactive = score below 0.9;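 for AC50: MIG protein level measured by immunoassay in the treated endothelial cultures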); details: primary human endothelial cells (HUVEC); actives raise or lower the signal
# How it was run: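 Primary human umbilical vein endothelial cells in the 3C system were exposed to chemical for 24 h, after which MIG was quantified by ELISA. Activity was fitted bidirectionally against DMSO as negative control and baseline.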
# [14] = target: human Retinoic Acid Receptor beta (RARb), RARB (gene 5915) (UniProt P10826); assay: ATG_RARb_TRANS: Attagene TRANS-FACTORIAL HepG2 Assay for human Retinoic Acid Receptor beta (AID 2283004)
# How it was run: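 HepG2 cells transiently transfected with multiplexed GAL4-UAS reporter units expressing chimeric NR–Gal4 fusions; 24 h compound exposure. Reporter mRNA quantified by RT-PCR, 6-FAM labelling, HpaI digestion and capillary electrophoresis; gain-of-signal fitted against DMSO baseline.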
# [15] = target: Nuclear receptor subfamily 1 group I member 2 (Homo sapiens) (UniProt O75469); assay: ATG_PXR_TRANS: Attagene TRANS-FACTORIAL HepG2 Assay for human Pregnane X Receptor (PXR) (AID 2283008)
# How it was run: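 Fluorescence intensity of FAM-labelled, HpaI-digested reporter amplicons, separated by capillary electrophoresis, quantifies induction. HepG2 cells with PXR-Gal4 trans-reporter system were exposed 24 h; DMSO defines baseline.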
# [16] = target: human Retinoic Acid Receptor gamma (RARg), RARG (gene 5916) (UniProt P13631); assay: ATG_RARg_TRANS: Attagene TRANS-FACTORIAL HepG2 Assay for human Retinoic Acid Receptor gamma (RARg) (AID 2283009);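 for AC50: AC50 is for reporter induction above DMSO meaning RARg activation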
# How it was run: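 HepG2 cells transiently transfected with multiplexed reporter units expressing chimeric RARg-GAL4 and GAL4-UAS-driven reporters; 24 h compound exposure. Reporter mRNA quantified by RT-PCR with fluorescent labelling and capillary electrophoresis; gain-of-signal fitted relative to DMSO baseline.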
# [17] = target: human RAR-related Orphan Receptor beta (RORb), RORB (gene 6096) (UniProt Q92753); assay: ATG_RORb_TRANS: Attagene TRANS-FACTORIAL HepG2 Assay for human RAR-related Orphan Receptor beta (RORb) (AID 2283010)
# How it was run: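 HepG2 cells were transiently transfected with multiplexed GAL4-UAS reporter units expressing chimeric nuclear receptor–GAL4 proteins, then dosed for 24 h. Reporter mRNA was quantified by RT-PCR with fluorescent labelling and capillary electrophoresis; gain of signal was fitted relative to DMSO.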
# [18] = target: human Retinoid X Receptor beta (RXRb), RXRB (gene 6257) (UniProt P28702); assay: ATG_RXRb_TRANS: Attagene TRANS-FACTORIAL HepG2 Assay for human Retinoid X Receptor beta (RXRb) (AID 2283013)
# How it was run: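 HepG2 cells transiently transfected with multiplexed reporter units driven by GAL4-UAS and exogenous chimeric NR-Gal4 proteins; treated 24 h. Reporter mRNA measured by RT-PCR, 6-FAM labelling and capillary electrophoresis; gain-of-signal fitted versus DMSO baseline.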
# [19] = target: human Vitamin D Receptor (VDR), VDR (gene 7421) (UniProt P11473); assay: ATG_VDR_TRANS: Attagene TRANS-FACTORIAL HepG2 Assay for human Vitamin D Receptor (VDR) (AID 2283022)
# How it was run: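 HepG2 cells were transiently transfected with multiple GAL4-UAS reporter units, so signal reflects exogenous chimeric receptor-Gal4 activity. After 24 h compound exposure, reporter mRNA was measured by RT-PCR, fluorescent labelling and capillary electrophoresis, fitted for gain of signal versus DMSO.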
# [20] = target: Peroxisome proliferator-activated receptor gamma (Homo sapiens) (UniProt P37231); assay: ATG_PPARg_TRANS: Attagene TRANS-FACTORIAL HepG2 Assay for human Peroxisome Proliferator-activated Receptor-gamma (PPARg) (AID 2283007)
# How it was run: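 Transient transfection of HepG2 with GAL4-UAS-driven reporter units; chemical dosing 24 h; total RNA → oligo(dT) RT → PCR with reporter primers → 6-FAM primer extension → HpaI digest 2 h 37 C → capillary electrophoresis. Positive direction vs DMSO.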
# human Vitamin D Receptor (VDR), VDR (gene 7421), sequence (P11473 whole entry, looked up, the tested form may be a part): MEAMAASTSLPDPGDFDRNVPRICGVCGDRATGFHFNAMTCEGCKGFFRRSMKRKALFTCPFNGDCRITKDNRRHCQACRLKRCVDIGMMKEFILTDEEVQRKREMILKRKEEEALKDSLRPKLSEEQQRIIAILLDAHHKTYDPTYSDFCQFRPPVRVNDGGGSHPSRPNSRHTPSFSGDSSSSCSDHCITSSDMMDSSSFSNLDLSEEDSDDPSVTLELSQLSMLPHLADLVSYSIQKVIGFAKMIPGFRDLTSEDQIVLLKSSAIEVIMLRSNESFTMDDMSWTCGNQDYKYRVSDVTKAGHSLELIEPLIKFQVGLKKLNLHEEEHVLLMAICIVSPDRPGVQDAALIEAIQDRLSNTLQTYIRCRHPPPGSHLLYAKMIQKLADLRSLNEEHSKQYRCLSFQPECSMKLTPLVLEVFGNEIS
# human Retinoid X Receptor beta (RXRb), RXRB (gene 6257), sequence (P28702 whole entry, looked up, the tested form may be a part): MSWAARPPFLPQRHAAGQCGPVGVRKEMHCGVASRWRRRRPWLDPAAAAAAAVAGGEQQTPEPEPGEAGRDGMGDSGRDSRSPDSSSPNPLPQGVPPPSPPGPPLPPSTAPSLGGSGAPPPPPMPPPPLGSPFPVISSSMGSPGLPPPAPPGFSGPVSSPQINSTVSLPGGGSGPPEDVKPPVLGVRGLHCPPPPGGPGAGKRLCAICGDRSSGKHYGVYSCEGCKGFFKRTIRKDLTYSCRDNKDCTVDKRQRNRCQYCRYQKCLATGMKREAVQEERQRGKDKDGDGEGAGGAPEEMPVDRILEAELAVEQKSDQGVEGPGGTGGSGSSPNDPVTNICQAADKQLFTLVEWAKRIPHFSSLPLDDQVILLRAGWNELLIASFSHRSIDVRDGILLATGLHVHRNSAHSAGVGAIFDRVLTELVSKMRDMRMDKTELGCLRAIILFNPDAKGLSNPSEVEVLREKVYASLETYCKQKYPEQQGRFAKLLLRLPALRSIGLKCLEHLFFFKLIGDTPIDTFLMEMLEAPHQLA
# Retinoic acid receptor RXR-alpha (Homo sapiens), sequence (P19793 whole entry, looked up, the tested form may be a part): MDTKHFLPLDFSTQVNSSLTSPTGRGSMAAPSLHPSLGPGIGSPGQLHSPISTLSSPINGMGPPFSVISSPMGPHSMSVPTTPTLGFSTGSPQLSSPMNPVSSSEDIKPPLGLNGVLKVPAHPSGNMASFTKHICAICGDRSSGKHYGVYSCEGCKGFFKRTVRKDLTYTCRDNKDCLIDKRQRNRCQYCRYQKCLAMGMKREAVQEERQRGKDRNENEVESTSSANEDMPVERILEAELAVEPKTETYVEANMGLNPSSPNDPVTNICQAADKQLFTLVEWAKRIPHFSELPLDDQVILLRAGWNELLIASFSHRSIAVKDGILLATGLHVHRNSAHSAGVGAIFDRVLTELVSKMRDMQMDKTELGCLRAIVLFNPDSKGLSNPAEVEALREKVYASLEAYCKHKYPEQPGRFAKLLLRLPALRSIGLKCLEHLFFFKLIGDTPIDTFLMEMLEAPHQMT
# E-selectin (Homo sapiens), sequence (P16581 whole entry, looked up): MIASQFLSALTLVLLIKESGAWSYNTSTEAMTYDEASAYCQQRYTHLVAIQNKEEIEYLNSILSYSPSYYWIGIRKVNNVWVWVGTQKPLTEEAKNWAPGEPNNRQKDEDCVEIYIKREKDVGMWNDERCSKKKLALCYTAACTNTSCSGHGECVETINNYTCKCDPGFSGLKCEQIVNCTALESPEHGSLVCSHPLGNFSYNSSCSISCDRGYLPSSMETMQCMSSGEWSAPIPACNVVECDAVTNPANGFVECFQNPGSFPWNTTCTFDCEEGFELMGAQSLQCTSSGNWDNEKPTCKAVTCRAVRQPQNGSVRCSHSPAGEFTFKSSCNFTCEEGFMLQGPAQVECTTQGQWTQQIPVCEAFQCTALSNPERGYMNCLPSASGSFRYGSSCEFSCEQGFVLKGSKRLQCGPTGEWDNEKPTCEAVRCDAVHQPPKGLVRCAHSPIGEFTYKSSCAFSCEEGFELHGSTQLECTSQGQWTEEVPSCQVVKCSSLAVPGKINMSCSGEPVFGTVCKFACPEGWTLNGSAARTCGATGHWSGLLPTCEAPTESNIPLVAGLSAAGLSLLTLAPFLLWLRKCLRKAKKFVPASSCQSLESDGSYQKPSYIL
# Retinoic acid receptor alpha (Homo sapiens), sequence (P10276 whole entry, looked up, the tested form may be a part): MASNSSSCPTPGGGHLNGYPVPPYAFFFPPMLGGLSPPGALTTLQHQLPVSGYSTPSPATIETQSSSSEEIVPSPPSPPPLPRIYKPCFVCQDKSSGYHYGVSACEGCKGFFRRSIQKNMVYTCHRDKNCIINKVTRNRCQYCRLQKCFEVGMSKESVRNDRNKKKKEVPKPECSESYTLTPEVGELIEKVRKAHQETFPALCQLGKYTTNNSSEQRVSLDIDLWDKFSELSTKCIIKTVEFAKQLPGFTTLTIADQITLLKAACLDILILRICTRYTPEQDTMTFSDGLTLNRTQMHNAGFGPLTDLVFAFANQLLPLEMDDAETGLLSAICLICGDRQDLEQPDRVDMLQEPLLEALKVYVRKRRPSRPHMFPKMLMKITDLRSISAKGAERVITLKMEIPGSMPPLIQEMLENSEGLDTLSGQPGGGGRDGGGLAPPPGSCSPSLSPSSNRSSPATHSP
# human RAR-related Orphan Receptor beta (RORb), RORB (gene 6096), sequence (Q92753 whole entry, looked up, the tested form may be a part): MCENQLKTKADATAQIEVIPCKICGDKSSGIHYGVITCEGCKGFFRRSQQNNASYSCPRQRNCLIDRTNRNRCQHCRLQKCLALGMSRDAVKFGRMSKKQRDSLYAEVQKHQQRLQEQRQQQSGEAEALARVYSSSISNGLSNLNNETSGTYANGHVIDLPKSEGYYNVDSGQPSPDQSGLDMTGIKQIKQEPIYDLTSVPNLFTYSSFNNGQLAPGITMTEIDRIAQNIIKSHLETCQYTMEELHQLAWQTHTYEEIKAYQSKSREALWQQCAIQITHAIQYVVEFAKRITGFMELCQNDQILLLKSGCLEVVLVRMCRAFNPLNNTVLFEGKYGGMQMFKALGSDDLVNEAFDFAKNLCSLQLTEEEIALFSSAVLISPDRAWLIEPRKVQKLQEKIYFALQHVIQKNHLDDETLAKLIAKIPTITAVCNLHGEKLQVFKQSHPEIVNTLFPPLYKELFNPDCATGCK
# Peroxisome proliferator-activated receptor gamma (Homo sapiens), sequence (P37231 whole entry, looked up, the tested form may be a part): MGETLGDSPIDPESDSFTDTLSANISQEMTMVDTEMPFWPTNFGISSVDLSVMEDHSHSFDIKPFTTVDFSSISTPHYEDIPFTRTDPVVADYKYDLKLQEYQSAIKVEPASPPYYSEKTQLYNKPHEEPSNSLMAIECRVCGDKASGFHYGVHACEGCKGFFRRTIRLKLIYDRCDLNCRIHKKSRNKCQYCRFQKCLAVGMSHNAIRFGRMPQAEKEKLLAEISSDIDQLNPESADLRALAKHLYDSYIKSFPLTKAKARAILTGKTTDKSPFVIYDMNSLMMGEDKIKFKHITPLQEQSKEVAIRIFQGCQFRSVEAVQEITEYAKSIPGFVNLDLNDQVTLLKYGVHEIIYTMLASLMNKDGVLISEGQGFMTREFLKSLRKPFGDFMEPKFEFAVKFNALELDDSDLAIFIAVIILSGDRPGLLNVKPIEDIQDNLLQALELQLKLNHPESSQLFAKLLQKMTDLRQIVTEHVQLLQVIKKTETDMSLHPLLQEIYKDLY
# human Retinoic Acid Receptor gamma (RARg), RARG (gene 5916), sequence (P13631 whole entry, looked up, the tested form may be a part): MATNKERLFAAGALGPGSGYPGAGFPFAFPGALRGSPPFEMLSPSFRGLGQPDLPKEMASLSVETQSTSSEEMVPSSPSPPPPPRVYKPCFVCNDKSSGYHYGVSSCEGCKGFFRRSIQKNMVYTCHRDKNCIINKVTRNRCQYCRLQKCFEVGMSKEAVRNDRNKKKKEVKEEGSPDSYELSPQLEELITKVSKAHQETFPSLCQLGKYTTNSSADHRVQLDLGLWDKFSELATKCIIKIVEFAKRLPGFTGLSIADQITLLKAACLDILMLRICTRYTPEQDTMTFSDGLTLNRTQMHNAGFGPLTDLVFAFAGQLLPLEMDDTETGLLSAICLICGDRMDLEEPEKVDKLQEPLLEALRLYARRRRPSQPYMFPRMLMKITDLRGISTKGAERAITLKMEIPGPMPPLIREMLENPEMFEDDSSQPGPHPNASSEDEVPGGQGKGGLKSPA
# human Retinoic Acid Receptor beta (RARb), RARB (gene 5915), sequence (P10826 whole entry, looked up, the tested form may be a part): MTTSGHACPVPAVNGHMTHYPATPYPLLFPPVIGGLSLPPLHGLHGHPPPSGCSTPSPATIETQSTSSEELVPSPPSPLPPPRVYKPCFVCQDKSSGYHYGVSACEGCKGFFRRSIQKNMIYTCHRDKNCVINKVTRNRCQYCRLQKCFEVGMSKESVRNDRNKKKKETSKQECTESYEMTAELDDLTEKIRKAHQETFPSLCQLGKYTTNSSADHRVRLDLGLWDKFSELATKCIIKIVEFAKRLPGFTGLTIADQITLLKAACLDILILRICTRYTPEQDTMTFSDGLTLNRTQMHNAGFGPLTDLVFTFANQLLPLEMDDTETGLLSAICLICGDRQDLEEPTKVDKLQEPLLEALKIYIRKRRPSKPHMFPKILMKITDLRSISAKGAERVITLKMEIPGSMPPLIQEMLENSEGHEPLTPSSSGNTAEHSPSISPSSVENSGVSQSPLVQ
# human RAR-related Orphan Receptor gamma (RORg), RORC (gene 6097), sequence (P51449 whole entry, looked up, the tested form may be a part): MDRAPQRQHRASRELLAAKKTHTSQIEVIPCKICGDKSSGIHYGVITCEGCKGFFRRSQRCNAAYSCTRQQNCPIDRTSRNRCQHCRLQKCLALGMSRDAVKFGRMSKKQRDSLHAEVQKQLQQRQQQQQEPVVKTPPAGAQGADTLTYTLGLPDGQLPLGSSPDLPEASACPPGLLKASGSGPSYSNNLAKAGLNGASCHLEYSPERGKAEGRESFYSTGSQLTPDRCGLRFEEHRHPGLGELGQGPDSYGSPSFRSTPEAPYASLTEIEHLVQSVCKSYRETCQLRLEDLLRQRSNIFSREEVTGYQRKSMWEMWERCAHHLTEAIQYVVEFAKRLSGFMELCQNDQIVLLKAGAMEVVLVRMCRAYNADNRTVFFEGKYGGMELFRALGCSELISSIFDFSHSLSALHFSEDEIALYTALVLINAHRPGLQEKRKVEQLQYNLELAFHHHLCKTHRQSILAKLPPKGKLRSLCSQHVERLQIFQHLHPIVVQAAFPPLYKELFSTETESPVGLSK
structure (smiles),measurement,setting,value
CC(=O)Nc1ccc(O)cc1,outcome,[1],inactive
same,outcome,[2],inactive
same,outcome,[3],inactive
same,outcome,[4],inactive
same,outcome,[5],inactive
same,outcome,[6],inactive
same,outcome,[7],inactive
same,outcome,[8],inactive
same,outcome,[9],inactive
same,outcome,[10],inactive
same,outcome,[11],inactive
same,outcome,[12],inactive
same,outcome,[13],inactive
CC[N+](CC)(CC)Cc1ccccc1,outcome,[1],inactive
same,outcome,[14],inactive
same,outcome,[2],inactive
same,outcome,[3],inactive
same,outcome,[15],inactive
same,outcome,[16],inactive
same,outcome,[17],inactive
same,outcome,[4],inactive
same,outcome,[5],inactive
same,outcome,[18],inactive
same,outcome,[7],inactive
same,outcome,[8],inactive
same,outcome,[9],inactive
same,outcome,[10],inactive
same,outcome,[11],inactive
same,outcome,[12],inactive
same,outcome,[13],inactive
same,outcome,[19],inactive
O=C(O)C(F)(F)OC(F)(F)C(F)(F)OC(F)(F)C(F)(F)OC(F)(F)C(F)(F)C(F)(F)C(F)(F)F,AC50,[1],45.4 µM (active) and 53.1 µM (active)
same,outcome,[14],inactive
same,outcome,[2],inactive
same,AC50,[3],18 µM (active) and 18.4 µM (active)
same,AC50,[20],13.1 µM (active) and 19.1 µM (active)
same,AC50,[15],16.5 µM (active) and 19.4 µM (active)
same,outcome,[16],inactive
same,outcome,[17],inactive
same,outcome,[4],inactive
same,outcome,[5],inactive
same,AC50,[7],49.6 µM (active) and 49 µM (active)
same,AC50,[8],6.32 µM (active) and 6.18 µM (active)
same,AC50,[9],44.8 µM (active) and 46.6 µM (active)
same,AC50,[10],42.4 µM (active) and 40.5 µM (active)
same,AC50,[11],45.5 µM (active) and 50.6 µM (active)
same,AC50,[12],36.6 µM (active) and 23.5 µM (active)
same,AC50,[13],58.2 µM (active) and 54.8 µM (active)
same,outcome,[19],inactive
OCCN1CN(CCO)CN(CCO)C1,AC50,[1],29.4 µM (active)
same,outcome,[14],inactive
same,outcome,[2],inactive
same,AC50,[3],24.2 µM (active)
same,outcome,[20],inactive
same,outcome,[16],inactive
same,outcome,[17],inactive
same,outcome,[4],inactive
same,outcome,[5],inactive
same,outcome,[18],inactive
same,outcome,[6],inactive
same,AC50,[7],34.1 µM (active)
same,AC50,[8],4.12 µM (active)
same,AC50,[9],31.1 µM (active)
same,AC50,[10],35.5 µM (active)
same,AC50,[11],28 µM (active)
same,AC50,[12],29.2 µM (active)
same,AC50,[13],36.6 µM (active)
same,outcome,[19],inactive
CCCCCCCCCCCCCCCCCC[N+](C)(C)Cc1ccccc1,AC50,[1],2.56 µM (active)
same,outcome,[14],inactive
same,outcome,[2],inactive
same,AC50,[3],0.281 µM (active)
same,AC50,[20],83.5 µM (active)
same,outcome,[15],inactive
same,AC50,[16],89.2 µM (active)
same,outcome,[4],inactive
same,outcome,[5],inactive
same,outcome,[18],inactive
same,AC50,[6],50 µM (active)
same,AC50,[7],2.68 µM (active)
same,AC50,[8],3.96 µM (active)
same,AC50,[9],0.716 µM (active)
same,AC50,[10],0.929 µM (active)
same,AC50,[11],0.515 µM (active)
same,AC50,[12],4.38 µM (active)
same,AC50,[13],5.26 µM (active)
same,outcome,[19],inactive
CC(C)(C)c1ccc(O)c(O)c1,outcome,[1],inactive
same,outcome,[14],inactive
same,outcome,[2],inactive
same,AC50,[3],20 µM (active)
same,AC50,[15],7.04 µM (active) [middle of 5 runs]
same,outcome,[16],inactive
same,outcome,[4],inactive
same,outcome,[5],inactive
same,AC50,[7],3.97 µM (active)
same,AC50,[8],20 µM (active)
same,outcome,[9],inactive
same,AC50,[10],5.58 µM (active)
same,AC50,[11],5.3 µM (active)
same,outcome,[12],inactive
same,outcome,[13],inactive
same,outcome,[19],inactive
